Several values for one entry are separate records, joined by “and”; a condition that tells them apart may be missing. Identical values can stand only once. About 2,000 (36%) of roughly 5,500 compounds were called active. Not shown: some 18% with an inconclusive outcome. Cut-off read from the data, not from the text of the source: active = normalized growth mostly below about 0.91 (no sharp cut-off); inconclusive = no clear call, values can overlap the other calls; inactive = mostly above about 0.92. The list shows a part of the results.
Experiment: chemical genetic growth profiling, strain panel (AID 1159580);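 note: tested at 20 µM; growth read once vehicle control cultures reached saturation at 30 °C; 1 = growth at the plate median or of vehicle wells; lower values mean less growth of the strain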
Details: S. cerevisiae deletion strains, growth OD

Measured: normalized growth

COc1c2occc2cc2ccc(=O)oc12
inactive: locus YAL013W, strain DEP1, hits give low values 0.992 | locus YAL021C, strain ccr4, hits give low values 0.966 | locus YAL026C, strain drs2, hits give low values 0.954 | locus YAL030W, strain snc1, hits give low values 0.975 | locus YBL061C, strain skt5, hits give low values 0.973 | locus YBR021W, strain FUR4, hits give low values 1.08 | locus YBR023C, strain chs3, hits give low values 0.926 | locus YBR171W, strain sec66, hits give low values 0.945 | locus YBR229C, strain ROT2, hits give low values 1.01 | locus YBR231C, strain swc5, hits give low values 1.03 | locus YBR279W, strain paf1, hits give low values 0.98 | locus YCL029C, strain bik1, hits give low values 0.976 | locus YCL061C, strain MRC1, hits give low values 0.931 | locus YCL069W, strain vba3, hits give low values 0.96 | locus YCR088W, strain abp1, hits give low values 0.998 | locus YDL005C, strain med2, hits give low values 0.987 | locus YDL035C, strain GPR1, hits give low values 0.956 | locus YDL040C, strain nat1, hits give low values 0.995 | locus YDL074C, strain BRE1, hits give low values 0.908 | locus YDL101C, strain DUN1, hits give low values 0.958 | locus YDL134C, strain PPH21, hits give low values 0.997 | locus YDL185W, strain tfp1, hits give low values 0.928 | locus YDL192W, strain arf1, hits give low values 0.969 | locus YDR001C, strain nth1, hits give low values 0.983 | locus YDR069C, strain doa4, hits give low values 0.964 | locus YDR101C, strain arx1, hits give low values 0.993 | locus YDR137W, strain rgp1, hits give low values 0.954 | locus YDR150W, strain NUM1, hits give low values 0.952 | locus YDR159W, strain sac3, hits give low values 1.02 | locus YDR162C, strain NBP2, hits give low values 0.931 | locus YDR297W, strain sur2, hits give low values 0.978 | locus YDR318W, strain mcm21, hits give low values 0.953 | locus YDR334W, strain swr1, hits give low values 0.919 | locus YDR335W, strain msn5, hits give low values 0.982 | locus YDR388W, hits give low values 0.985 | locus YDR392W, strain spt3, hits give low values 0.852 | locus YDR502C, strain sam2, hits give low values 0.957 | locus YEL003W, strain gim4, hits give low values 0.988 | locus YEL037C, strain rad23, hits give low values 0.944 | locus YEL061C, strain CIN8 (second series), hits give low values 0.981 | locus YEL061C, strain CIN8, hits give low values 0.999 | locus YER015W, strain faa2, hits give low values 0.965 | locus YER016W, strain bim1, hits give low values 1 | locus YER110C, hits give low values 0.948 | locus YER111C, strain swi4, hits give low values 0.973 | locus YER155C, strain BEM2 (second series), hits give low values 0.866 | locus YER155C, strain BEM2, hits give low values 1.03 | locus YER167W, strain BCK2, hits give low values 0.982 | locus YFR010W, strain ubp6, hits give low values 0.94 | locus YGL078C, strain dbp3, hits give low values 0.99 | locus YGL086W, strain mad1, hits give low values 0.961 | locus YGL167C, strain pmr1, hits give low values 0.998 | locus YGL173C, strain kem1, hits give low values 0.973 | locus YGL227W, strain vid30, hits give low values 0.988 | locus YGL240W, strain doc1, hits give low values 0.99 | locus YGL248W, strain PDE1, hits give low values 0.999 | locus YGL253W, strain hxk2, hits give low values 0.942 | locus YGR078C, strain PAC10, hits give low values 0.922 | locus YGR135W, strain pre9, hits give low values 0.935 | locus YGR229C, strain SMI1, hits give low values 0.948 | locus YGR252W, strain gcn5, hits give low values 0.817 | locus YHR013C, strain ard1, hits give low values 0.935 | locus YHR027C, strain rpn1, hits give low values 0.956 | locus YHR030C, strain SLT2, hits give low values 0.995 and 1.02 | locus YHR079C, strain IRE1 (second series), hits give low values 0.992 | locus YHR079C, strain IRE1, hits give low values 1.03 | locus YHR094C, strain hxt1, hits give low values 0.988 | locus YHR129C, strain ARP1, hits give low values 0.996 | locus YHR200W, strain rpn10, hits give low values 0.928 | locus YIL066C, strain RNR3, hits give low values 0.933 | locus YIL073C, strain SPO22, hits give low values 0.865 | locus YIL125W, strain kgd1, hits give low values 1 | locus YIR030C, strain dcg1, hits give low values 0.998 | locus YJL095W, strain BCK1 (second series), hits give low values 0.982 | locus YJL095W, strain BCK1, hits give low values 0.911 and 1.02 | locus YJL115W, strain asf1, hits give low values 0.943 | locus YJL129C, strain trk1, hits give low values 0.987 | locus YJL134W, strain LCB3, hits give low values 0.985 | locus YJL154C, strain vps35, hits give low values 0.984 | locus YJL164C, strain tpk1, hits give low values 0.945 | locus YJL166W, strain qcr8, hits give low values 0.943 | locus YJL168C, strain set2, hits give low values 0.985 | locus YJL187C, strain SWE1 (second series), hits give low values 0.974 | locus YJL187C, strain SWE1, hits give low values 0.976 | locus YJR043C, strain POL32, hits give low values 0.953 | locus YJR066W, strain TOR1, hits give low values 0.969
active: locus YBR009C, strain hhf1, hits give low values 0.878 | locus YCL011C, strain gbp2, hits give low values 0.88 | locus YCL016C, strain dcc1, hits give low values 0.888 | locus YDR195W, strain ref2 1.17 [resistant] | locus YHR142W, strain chs7, hits give low values 0.856 | locus YJL092W, strain hpr5, hits give low values 0.917
